Reference: PubChem BioAssay (EPA / NIEHS)
The source made the active and inactive calls. Rule for the calls: active = hit-call score of the fitted dose curve at least 0.9, where 1 is the maximum; inactive = score below 0.9.

test: ATG_TGFb_CIS: Attagene CIS-FACTORIAL HepG2 Assay for human Transforming Growth Factor (TGF) (AID 2282967); conditions: HepG2 Attagene CIS TGFb reporter, mRNA transcription; actives raise or lower the signal
Experimental: ATG_CIS is a cell-based, multiplexed-readout assay that uses HepG2, a human liver cell line, with measurements taken at 24 hours after chemical dosing in a 24-well plate.ATG_TGFb_CIS is one of 52 assay component(s) measured or calculated from the ATG_CIS assay. It is designed to make measurements of mRNA induction, a form of inducible reporter, as detected with fluorescence intensity signals by Reverse transcription polymerase chain reaction (RT-PCR) and Capillary electrophoresis technology.Data from the assay component ATG_TGFb_CIS was analyzed into 1 assay endpoint. This assay endpoint, ATG_TGFb_CIS, was analyzed with bidirectional fitting relative to DMSO as the negative control and baseline of activity. Using a type of inducible reporter, measures of mRNA for gain or loss-of-signal activity can be used to understand the reporter gene at the transcription factor-level as they relate to the gene TGFB1. Furthermore, this assay endpoint can be referred to as a primary readout, because this assay has produced multiple assay endpoints where this one serves a reporter gene function. To generalize the intended target to other relatable targets, this assay endpoint is annotated to the growth factor intended target family, where the subfamily is transforming growth factor beta.
Human liver HepG2 cells are transiently transfected with multiple reporter transcription units (MRTUs) in 6-well plates using FuGene 6 reagent (Roche; 3 ml FuGene/1 mg DNA). The MRTU constructs are regulated by a cis-regulating element (promoter). […] A major difference between the CIS and TRANS system is that in CIS activities of endogenous TFs are measured, whereas the TRANS assay evaluates changes in activities of exogenous, chimeric NR-Gal4 proteins. […] At the end of 24 hour incubation, total RNA was isolated using TriZol reagent (Invitrogen). The isolated RNA is then reverse-transcribed using oligo(dT) primer and Mo-MLV reverse transcriptase (Invitrogen) with DNAse I (Ambion) treatment for 30 min. The one-tenth of the produced cDNA was amplified by PCR using Taq DNA polymerase (Invitrogen) and two reporter sequence-specific primers. The PCR products were fluorescently labeled by primer extension with 6-arboxyfluorescein (6-FAM) 5'-labeled reporter sequence-specific primer (2 min at 95 C, 20 s at 68 C and 10 min at 72 C) and these products were digested with 5U of HpaI (New England Biolabs) for 2h at 37 C. The fragments were purified using Qiaquick PCR columns (Qiagen), analyzed on an ABI 3130xL genetic analyzer (Applied Biosystems) with peak positions identified by using a set of X-rhodamine (ROX)-labeled MapMarker1000 molecular weight standards (BioVentures). The raw capillary electrophoresis data was processed using Attagraph software (Attagene).

Compound	outcome	AC50
O=C(O)c1ccc(O)cc1	inactive	
CN(C)c1cccc(O)c1	inactive	
CCNCCO	inactive	
O=C(O)c1cc(C(=O)O)cc([N+](=O)[O-])c1	inactive	
Cc1ccc(N)c(S(=O)(=O)O)c1	inactive	
CCc1cc(Cc2cc(CC)cc(C(C)(C)C)c2O)c(O)c(C(C)(C)C)c1	inactive	
CC(=O)C(C)O (stereo not given)	inactive	
CCCOC(=O)c1c(Cl)c(Cl)c(Cl)c(Cl)c1C(=O)OCCC	inactive	
C=CCOC(=O)CCCCCC		0.0799 µM (active)
C=Cc1ccc(C)cc1	inactive	
C=CC(=O)OCCCC	inactive	
O=C(O)COCC(=O)O	inactive	
CC1C2CC(CC2C2CCCC(O)C2)C1(C)C (stereo not given)	inactive	
CS(=O)(=O)OCCCCOS(C)(=O)=O	inactive	
FC(F)(F)COCC(F)(F)F	inactive	
COCCOCCOCCO	inactive	
Cc1ccc(OC(=O)c2ccccc2O)cc1	inactive	
CC1=NN(c2ccc(S(=O)(=O)O)cc2)C(=O)C1	inactive	
Nc1ccc(NCCO)c([N+](=O)[O-])c1	inactive	
CC(C)(C)OC(=O)c1ccc(O)cc1	inactive	

Compound	outcome	AC50
CCC(Cl)C(Cl)C(Cl)CC(Cl)C(Cl)C(C)Cl (stereo not given)		64.6 µM (active)
c1ccc2[nH]cnc2c1	inactive	
COc1cc(CCC(C)=O)ccc1O	inactive	
CCCCCCCCCC(=O)OC	inactive	
OCCOCCN1CCN(C2=Nc3ccccc3Sc3ccccc32)CC1	inactive	
C=Cc1ccncc1	inactive	
Cc1cc(CCC(=O)OCCOCCOCCOC(=O)CCc2cc(C)c(O)c(C(C)(C)C)c2)cc(C(C)(C)C)c1O	inactive	
Cc1ccc(C)o1	inactive	
CCCCC1CCC(O)CC1 (stereo not given)	inactive	
COc1cc(Cl)c(OC)cc1N	inactive	
CCOC(=O)CC(C)O (stereo not given)	inactive	
Nc1ccc2c(O)cc(S(=O)(=O)O)cc2c1	inactive	
CC(C)CCCCCCc1ccc(OCCOCCO)cc1	inactive	
c1ccc2cc(Nc3ccc(Nc4ccc5ccccc5c4)cc3)ccc2c1	inactive	
CCCCCCCCCCCCS(=O)(=O)Cl	inactive	
CCN(CCN)c1cccc(C)c1	inactive	
NCCNc1cccc2ccccc12	inactive	
ON=C1CCCCC1	inactive	
O=C1NC2NC(=O)NC2N1 (stereo not given)	inactive	
CS(C)=O	inactive	
